Screening results deposited in PubChem by National Center for Advancing Translational Sciences (NCATS).
Compounds with a hit are over-represented: about 14% of the library has one in this group of screens.
FBPA Giardia inh = qHTS Assay for Inhibitors of Fructose-1,6-bisphosphate Aldolase from Giardia Lamblia; Potency, µM (top dose mostly 59.6 µM), most hits filed as inhibitors; A8B2U2; purified Giardia FBPA; AID 2451, 2010; 0.71% of 290,000 active; further: nearly all actives have a fitted effect of over 55% in size
Target sequence (A8B2U2 whole entry, looked up): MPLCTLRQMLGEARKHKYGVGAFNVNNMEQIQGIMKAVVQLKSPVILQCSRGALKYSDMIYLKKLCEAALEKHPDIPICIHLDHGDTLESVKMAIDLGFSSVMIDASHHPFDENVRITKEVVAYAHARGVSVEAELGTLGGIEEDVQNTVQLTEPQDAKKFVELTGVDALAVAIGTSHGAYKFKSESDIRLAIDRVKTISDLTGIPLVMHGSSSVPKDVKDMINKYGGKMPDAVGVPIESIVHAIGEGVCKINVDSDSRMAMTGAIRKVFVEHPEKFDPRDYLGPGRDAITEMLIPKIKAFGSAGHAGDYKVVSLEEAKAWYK
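Giardia FBPA (40 nM reagent) was preincubated 10 min at RT with compound (up to 57.5 uM final), then substrate plus GAPDH/TPI/NAD/arsenate coupling system with diaphorase/resazurin was added; resorufin fluorescence (525/598 nm) was read after 20 min.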
HCMV inh = qHTS Assay for inhibitors of the human cytomegalovirus (HCMV). HFF cells, HCMV-luciferase reporter, 72 h; stronger effect = lower value. AID 1259415, 2018. activity change, negative = inhibition, % at 57.5 µM. 4.5% of 410,000 active; in the data active means activity change below about -60%; inconclusive means no clear call, values can overlap the other calls; inactive means above about -39%
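Inhibition of viral replication was scored as loss of reporter luminescence in HFFs infected with HCMV-luciferase (MOI 1 PFU/cell) for 72 h; compounds tested at 2 doses, normalized to buffer and Salinomycin controls.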
Pf growth 48h = Primary qHTS for delayed death inhibitors of the malarial parasite plastid, 48 hour incubation; Potency, µM (doses to about 28.7 µM), most hits filed as inhibitors; P. falciparum luciferase growth in erythrocytes, 48 h; 5.9% of 310,000 active
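Luciferase-expressing parasites in RBCs, 2% Hct / 0.1% parasitemia final; RPMI 1640 + 0.5% Albumax; 37 C, 5% CO2, one generation; luminescence read-out, lower signal = inhibition.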
Sm TGR inh = qHTS Assay for the Inhibitors of Schistosoma Mansoni Peroxiredoxins | 3% of 360,000 active | purified TGR, DTNB reduction, TNB absorbance 405 nm | Schistosoma mansoni thioredoxin glutathione reductase (TGR), Q962Y6 | Potency, µM (titrated, usually from 114 µM), hits mostly inhibitors; further: nearly all actives have a fitted effect of over 60% in size
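First, TGR (20 nM dispensed) and NADPH were mixed with compound. Second, a 15 min room-temperature incubation followed. Third, further NADPH and then DTNB were added to start the reaction. Finally, TNB absorbance was monitored kinetically.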
Pf growth 96h = Primary qHTS for delayed death inhibitors of the malarial parasite plastid, 96 hour incubation; AID 504834, 2011; P. falciparum luciferase reporter growth, 96 h; Potency, µM (series often up to 28.7 µM), most hits filed as inhibitors; 6.9% of 320,000 active
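Two parasite generations (96 h, 37 C, 5% CO2) of compound exposure in infected erythrocytes (0.05% parasitemia, 2% hematocrit). Luciferase-reporter P. falciparum; decreased luminescence indicates inhibited growth, aimed at apicoplast-acting delayed death.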
Large screens that a line does not name were inactive. Unless noted, the call rests on the fitted dose curve; in most records, active means well fitted curve in the direction sought with a large enough effect; inconclusive means small, poorly fitted or top-dose-only effect, or another doubt; inactive means no such curve, though single readings can be large; an effect the other way counts as inactive or inconclusive.

COc1ccc(CCN2CC(C(=O)N(C)CC(=O)Nc3ccc(Cl)c(C(F)(F)F)c3)CC2=O)cc1OC (centres undefined)	Pf growth 48h inconclusive, Pf growth 96h inconclusive (no result: FBPA Giardia inh)
O=C(C(=O)N1CCc2ccccc2C1)c1cn(CC(=O)N2CCCC2)c2ccccc12	HCMV inh inconclusive
Cc1ccc(Cn2c(=N)c(C(=O)NCC3CCCO3)cc3c(=O)n4cccc(C)c4nc32)cc1 (centres undefined)	HCMV inh -107, Pf growth 48h inconclusive, Pf growth 96h inconclusive
CCOC(=O)c1ccc(-n2ccnc2)c(NC(=O)c2cccc(Br)c2)c1	none
Cc1cc(CN2CCCC(C(=O)Nc3ccc(-c4nc5ccccc5[nH]4)cc3)C2)n[nH]1 (centres undefined)	Pf growth 48h inconclusive
COc1ccc(CCNC(=O)CS(=O)Cc2nc(-c3cccs3)oc2C)cc1OC (centres undefined)	Pf growth 48h inconclusive, Sm TGR inh 22µM, Pf growth 96h 8.3µM (no result: FBPA Giardia inh)
CCOC(=O)c1cccc(NC(=O)CSc2nnc(COc3ccccc3C)o2)c1	Pf growth 96h 7.4µM
CC1(C)CC(=O)C=C(c2cccc(Br)c2)C1	HCMV inh -64.0, Pf growth 96h inconclusive (no result: FBPA Giardia inh)
COc1ccc(C(=O)[C@H]2[C@H]3C(=O)N(c4ccccc4)C(=O)[C@H]3C3C=CC=NN32)cc1 (some centres undefined)	FBPA Giardia inh inconclusive, Pf growth 48h 17µM, Sm TGR inh inconclusive
COc1ccc(NC(=O)N2CCCC3(CCN(C(=O)c4cnccn4)CC3)C2)cc1	none (no result: HCMV inh, Pf growth 48h, Sm TGR inh, Pf growth 96h)
CCCSc1nnc2c(n1)OC(c1sccc1C)Nc1ccccc1-2 (centres undefined)	none (no result: FBPA Giardia inh, Pf growth 48h, Pf growth 96h)
O=C(/C=C/c1ccccc1)N1CCOCC1	Pf growth 96h 3.3µM
C[C@@](O)(/C=C/[C@H]1CC=CC(=O)O1)[C@@H](C[C@@H](O)\C=C/C=C\C=C\CO)OP(=O)(O)O	none (no result: HCMV inh, Pf growth 48h, Sm TGR inh, Pf growth 96h)
O=C1C(Cc2ccccc2)Nc2ncnc(N3CCOCC3)c2N1Cc1ccc(Br)cc1 (centres undefined)	Pf growth 48h 13µM, Sm TGR inh inconclusive, Pf growth 96h inconclusive (no result: FBPA Giardia inh)
Cc1ccc(/C=C/C(=O)O)cc1S(=O)(=O)NCCO	Sm TGR inh 45µM
O=C(CN1C(=O)COc2ccccc21)NCCCN1CCCCC1	Pf growth 96h 1µM (no result: FBPA Giardia inh)
COc1ccc(-c2cncnc2N)cc1OC	none (no result: FBPA Giardia inh, Pf growth 48h, Sm TGR inh, Pf growth 96h)
CC(=O)c1csc(CS(=O)(=O)c2ccccn2)n1	none
O=C1OC(c2ccc(Cl)cc2)=N/C1=C\C=C\c1ccco1	Sm TGR inh 28.2µM
CNC[C@H]1OCCCC[C@H](C)Oc2ccc(NC(=O)CCCN(C)C)cc2C(=O)N([C@H](C)CO)C[C@@H]1C	none (no result: FBPA Giardia inh, Pf growth 48h, Sm TGR inh, Pf growth 96h)
CC(CCc1ccc(O)cc1)NC1c2ccccc2-c2ccccc21 (centres undefined)	Pf growth 48h 15µM, Pf growth 96h inconclusive
COCCN(C(=O)Nc1ccc(OC)cc1)c1nc2ccccc2s1	HCMV inh -97
COCCn1c(SCC(=O)NN2C(=O)NC(C)(c3ccccc3)C2=O)nnc1-c1ccncc1 (centres undefined)	none (no result: FBPA Giardia inh)
Cc1ccc(C(=O)CCNc2cccc(Br)c2)o1	Sm TGR inh 56.2µM
O=[N+]([O-])c1ccc(S(=O)(=O)CC(CN2CCCCC2)N2CCCCC2)cc1 (centres undefined)	Sm TGR inh 7.9µM
Cc1ccc2cccc(OCC(=O)Nc3cccc(S(=O)(=O)N4CCCC4)c3)c2n1	Pf growth 48h 9.3µM, Pf growth 96h inconclusive (no result: FBPA Giardia inh)
CCOc1ccc(C2CC(=O)c3c([nH]c(C(=O)OC4CCC(C)CC4)c3C)C2)cc1 (centres undefined)	none (no result: FBPA Giardia inh, Pf growth 48h, Pf growth 96h)
Nc1nonc1C(=O)N/N=C/c1ccc(-c2ccc(Cl)c(C(=O)O)c2)o1	FBPA Giardia inh inconclusive, HCMV inh -73, Pf growth 96h inconclusive
CCN(CC)CCn1c(NC(=O)c2ccc(C)cc2)nc2ccccc21	Pf growth 96h 6.6µM
CCC(=O)NCCc1nc2ccccc2n1Cc1ccc(C)cc1	Pf growth 96h inconclusive
CC(C)Cc1ccc(C(C)C(N)=NCCc2ccccc2)cc1 (centres undefined)	HCMV inh -87, Pf growth 48h inconclusive, Pf growth 96h inconclusive
CCc1nc2ccc(C(=O)NCCCN3CCN(c4ccccc4F)CC3)cc2nc1CC	Pf growth 48h inconclusive, Pf growth 96h inconclusive
C=CCn1c(O)c(N=NC(=O)OC(C)(C)C)c2ccccc21	HCMV inh inconclusive
CC[C@H](C)[C@H](NC(=O)[C@H](CCC(=O)O)NC(=O)[C@@H](N)CO)C(=O)N[C@@H](CCC(N)=O)C(=O)N[C@@H](CC(C)C)C(=O)N[C@@H](CCSC)C(=O)N[C@@H](Cc1cnc[nH]1)C(=O)N[C@@H](CC(N)=O)C(=O)N[C@@H](CC(C)C)C(=O)NCC(=O)N[C@@H](CCCCN)C(=O)N[C@@H](Cc1cnc[nH]1)C(=O)N[C@@H](CC(C)C)C(=O)N[C@@H](C)C(=O)N[C@@H](CO)C(=O)N[C@H](C(=O)N[C@@H](CCC(=O)O)C(=O)N[C@@H](CCCNC(=N)N)C(=O)N[C@@H](CCSC)C(=O)N[C@@H](CCC(N)=O)C(=O)N[C@@H](Cc1c[nH]c2ccccc12)C(=O)N[C@@H](CC(C)C)C(=O)N[C@@H](CCCNC(=N)N)C(=O)N[C@@H](CCCCN)C(=O)N[C@@H](CCCCN)C(=O)N[C@@H](CC(C)C)C(=O)N[C@@H](CCC(N)=O)C(=O)N[C@@H](CC(=O)O)C(=O)N[C@H](C(=O)N[C@@H](Cc1cnc[nH]1)C(=O)N[C@@H](CC(N)=O)C(=O)N[C@@H](Cc1ccccc1)C(=O)O)C(C)C)C(C)C	none (no result: HCMV inh, Pf growth 48h, Sm TGR inh, Pf growth 96h)
c1ccc2c(c1)nc(N1CCOCC1)c1ccccc12	Pf growth 48h inconclusive
O=C(O)CN1C(c2ccccc2)=Nc2ccc(Br)cc2C1c1ccccc1 (centres undefined)	none
CCc1nc2ccc(C(=O)NCCc3ccc(OC)cc3OC)cc2nc1CC	none (no result: FBPA Giardia inh, Pf growth 48h, Pf growth 96h)
COc1ccc(CN(C(=O)c2ccccc2F)C2CCS(=O)(=O)C2)cc1 (centres undefined)	none (no result: FBPA Giardia inh, Pf growth 48h, Pf growth 96h)
O=C(c1ccc(S(=O)(=O)N2CCOCC2)cc1)N1CCN(c2ccc(F)cc2)CC1	none (no result: Pf growth 96h)
CC1(C)OC(c2ccccc2)=C/C(=C\C=N\NC(=O)c2ccncc2)O1	HCMV inh -64.1, Pf growth 48h inconclusive, Pf growth 96h inconclusive
COc1ccc(C(=O)OCC(=O)NC(=O)NC2CCCC2)c(OC)c1	Pf growth 48h 11.7µM
COc1c(-c2coc3cc4c(cc3c2=O)CC(O)C(C)(C)O4)ccc2c1C=CC(C)(C)O2 (centres undefined)	none (no result: HCMV inh, Pf growth 48h, Sm TGR inh, Pf growth 96h)
CC(OC(=O)c1ccccc1C(=O)N(C)Cc1ccccc1)C(=O)NC1(C#N)CCCCC1 (centres undefined)	Pf growth 48h 10µM, Pf growth 96h inconclusive (no result: FBPA Giardia inh)
COc1ccccc1Oc1nc(C)c(C(C)=O)cc1C#N	none
O=C(NC1CCCC1)C(c1ccccc1)N(C(=O)c1ccco1)C1CCCC1 (centres undefined)	HCMV inh -78, Pf growth 48h inconclusive
CC(C)(C)c1ccc(O)c(N=Cc2c(O)ccc3ccccc23)c1	HCMV inh -92, Pf growth 48h inconclusive, Pf growth 96h inconclusive
C[C@H](CO)N1C[C@H](C)[C@@H](CN(C)S(=O)(=O)c2ccccc2)Oc2ccc(NC(=O)C3CC3)cc2C1=O	none (no result: FBPA Giardia inh, Pf growth 48h, Sm TGR inh, Pf growth 96h)
NC(=O)C1CCCN(CC(O)COCc2ccc(Cl)cc2)C1 (centres undefined)	FBPA Giardia inh inconclusive (no result: Pf growth 48h)
CCN(C(=O)CCc1nnc2ccc(NCc3ccco3)nn12)c1ccccc1	Pf growth 48h inconclusive, Pf growth 96h inconclusive (no result: FBPA Giardia inh)
COc1ccc(C2=NN(C(=O)CSc3nc4ccccc4s3)C(c3ccc(OC)cc3)C2)cc1 (centres undefined)	Pf growth 48h 12µM, Pf growth 96h inconclusive
O=C(C#Cc1ccccc1)Nc1ccc(F)cc1	HCMV inh -102, Pf growth 48h inconclusive, Pf growth 96h inconclusive
COc1ccc(CN(C#N)c2nc(C)cc(C)n2)cc1	Pf growth 48h inconclusive, Pf growth 96h 7.4µM
Cc1c(N=C/C=C2\N(C)c3ccccc3C2(C)C)c(=O)n(-c2ccccc2)n1C	Pf growth 96h 4.1µM
